Only some compounds are listed: those with a hit (about 12% of all), similar ones and a draw of the others.
G9a inh: qHTS Assay for Inhibitors of Histone Lysine Methyltransferase G9a; AID 504332, 2011; Potency, µM (highest dose often 102 µM), inactives show at the highest dose activity, negative = inhibition, actives largely listed as inhibitors; 350,000 tested, 8.8% active; Histone-lysine N-methyltransferase EHMT2 (Homo sapiens), Q96KQ7; G9a H3K9 monomethylation, AlphaScreen, 2 h; also: potency is read from the fitted curve at half-maximal effect; % is scaled to controls: 0 for no effect and ±100 for the full control effect; nearly all actives have a fitted effect of over 75% in size
Target sequence (Q96KQ7 913-1193 limits assumed): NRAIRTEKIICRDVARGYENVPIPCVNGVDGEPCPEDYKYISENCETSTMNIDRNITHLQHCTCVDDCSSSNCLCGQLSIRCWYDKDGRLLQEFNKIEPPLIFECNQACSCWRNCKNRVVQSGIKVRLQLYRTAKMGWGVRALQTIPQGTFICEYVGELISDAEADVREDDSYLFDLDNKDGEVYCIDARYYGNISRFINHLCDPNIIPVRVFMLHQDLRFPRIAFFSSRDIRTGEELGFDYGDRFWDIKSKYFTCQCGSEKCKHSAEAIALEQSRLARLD
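Signal arises when biotinylated H3K9 peptide, once monomethylated, bridges streptavidin donor and antibody-captured acceptor beads. Enzyme at 20 nM was preincubated 15 min with test compounds; peptide 500 nM and SAM 20 uM then reacted for 2 h.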
PI5P4Ka inh: qHTS for Inhibitors of phosphatidylinositol 5-phosphate 4-kinase (PI5P4K) | PI5P4Kalpha enzyme, ADP-Glo luminescence, 60 min; hits give low values | Phosphatidylinositol 5-phosphate 4-kinase type-2 alpha (Homo sapiens), P48426 | 330,000 tested, 1.2% active | max response, %; active = max response of -50% or lower; inconclusive = between -30% and -50%; inactive = -30% or higher; also: value at the top dose of about 77 µM; % is scaled to controls: 0 for no effect and ±100 for the full control effect
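ADP-Glo luminescence end-point after a 60 min room-temperature kinase reaction. PI5P4Kalpha and substrate in HEPES pH 7.4 buffer with EGTA, 0.1% CHAPS and 5% DMSO; ATP at 5 microM final.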
HP1b chromo inh: HTS for Inhibitors of HP1-beta Chromodomain Interactions with Methylated Histone Tails | AlphaScreen HP1-beta / biotin-H3K9me3 peptide binding | Potency, µM (top dose mostly 114 µM), without a hit: at the top dose activity change, negative = inhibition, actives largely listed as inhibitors | 390,000 tested, 0.56% active; also: potency is read from the fitted curve at half-maximal effect; nearly all actives have a fitted effect of over 70% in size
Target sequence (P83916 whole entry, looked up): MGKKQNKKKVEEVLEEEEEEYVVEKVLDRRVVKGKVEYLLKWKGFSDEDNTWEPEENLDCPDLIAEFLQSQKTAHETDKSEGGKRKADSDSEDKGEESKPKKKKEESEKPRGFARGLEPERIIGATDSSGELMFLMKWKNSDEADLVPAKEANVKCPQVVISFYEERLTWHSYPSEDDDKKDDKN
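HP1-beta protein (50 nM final) preincubated 30 min at room temperature with biotinylated H3(1-18)K9me3 peptide (50 nM) in PBS pH 7.4, 0.01% Tween-20, then compound added for 30 min. AlphaScreen streptavidin donor/nickel chelate acceptor beads (10 ug/mL final), 30 min dark, luminescence read.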
JMJD2A Tudor: qHTS Assay for Inhibitors of JMJD2A-Tudor Domain. Lysine-specific demethylase 4A (Homo sapiens), O75164. AlphaScreen JMJD2A-Tudor / H3K4me3 peptide binding. Potency, µM (highest dose often 114 µM), without a hit: top-dose activity change, negative = inhibition, hits mostly inhibitors. AID 504339, 2011. 390,000 tested, 4.4% active; also: potency is read from the fitted curve at half-maximal effect; % is scaled to controls: 0 for no effect and ±100 for the full control effect; nearly all actives have a fitted effect of over 50% in size
BAZ2B block: qHTS Assay for Inhibitors of BAZ2B. 360,000 tested, 4.4% active. AlphaScreen BAZ2B-H3K14Ac peptide displacement. Bromodomain adjacent to zinc finger domain protein 2B (Homo sapiens), Q9UIF8. AID 504333, 2011. Potency, µM (titrated, usually from 114 µM), without a hit: top-dose activity change, negative = inhibition, most hits filed as inhibitors; also: potency is read from the fitted curve at half-maximal effect; % is scaled to controls: 0 for no effect and ±100 for the full control effect; nearly all actives have a fitted effect of over 60% in size
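Inhibition is scored as reduced AlphaScreen emission. The BAZ2B/b-H3(5-23)K14Ac complex (50 nM each) in PBS pH 7.4, 0.01% Tween-20 meets compound (up to 110 uM) for 30 min at RT before bead addition.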
PLK1 PBD block: qHTS for Inhibitors of PLK1-PDB (polo-like kinase 1 - polo-box domain): Primary Screen. Plk1 PBD binding of FITC phosphopeptide, fluorescence polarization. Potency, µM, for the others: max response, negative = inhibition, actives largely listed as inhibitors. 360,000 tested, 2.8% active. AID 720504, 2013; also: potency is read from the fitted curve at half-maximal effect; series mostly up to about 57 µM; % is scaled to controls: 0 for no effect and ±100 for the full control effect; nearly all actives have a fitted effect of over 65% in size
* marks the source's active call; other numbers are inactive results; ? = inconclusive; . = no result given; [ ] = dose if it differs, or a comment. Unless noted, calls follow the shape of the dose curve; as a rule, active = well fitted curve in the direction sought with a large enough effect; inconclusive = small, poorly fitted or top-dose-only effect, or another doubt; inactive = no such curve, though single readings can be large; an effect the other way counts as inactive or inconclusive.

SMILES	G9a inh	PI5P4Ka inh	HP1b chromo inh	JMJD2A Tudor	BAZ2B block	PLK1 PBD block
CCOC(=O)CSc1nnc(N)s1	18µM*	1	18%	56µM*	-4%	-9%
Cc1cccc(C)c1OCc1nc2c3cnn(-c4cccc(F)c4)c3ncn2n1	-1%[59 µM]	.	38%	3%	3%	.
COc1ccc(-c2cc(OC(=O)c3ccc(F)cc3)c3c(C)oc(C)c3c(=O)c2)cc1OC	?	.	-12%	-36%	?	.
N#CC1=C(SCc2ccccc2)NC(=O)CC1c1ccccc1 (centres undefined)	-1%[59 µM]	-1	28%	-2%	3%	-4%
CCOC(=O)c1ccccc1NC(=O)CCc1c(C)nc2ncnn2c1C	-1%[59 µM]	.	51%	-9%	-18%	.
CC(OC(=O)c1cccc(-n2cnnn2)c1)C(=O)Nc1ccccc1F (centres undefined)	50µM*	-2	17%	-6%	4%	-2%
Cc1cccc(Nc2nnc(SCC(=O)NC3CCCc4ccccc43)s2)c1C (centres undefined)	?	-7	7%	-26%	-29%	-13%
O=[N+]([O-])c1cccc(-c2nc3ccc([N+](=O)[O-])cc3[nH]2)c1	79µM*	?	-2%	20µM*	7%	9.5µM*
CCCOc1ccc2c3c(c(=O)oc2c1)CCCC3	38%[59 µM]	-26	21%	-24%[11.4 µM]	2%	7.5µM*
COc1ccc2[nH]c3c(C)c4ccncc4c(C)c3c2c1	40µM*	?	16%	-31%	?	-8%
Nc1nc2c(c(=O)[nH]1)C(c1cccc3ccccc13)C1=C(N2)c2ccccc2C1=O (centres undefined)	35µM*	-19	-34%	?	-10%	?
Cc1c(C)n(C)c2ccc(C(=O)Nc3cccc4ccccc34)cc12	50µM*	-4	?	?	?	-2%
CCOC(=O)c1c(NC(=O)c2cc(OCC)c(OCC)c(OCC)c2)sc2c1CCCCC2	13%[59 µM]	.	71%	19%	14%	.
COc1cccc(/C(O)=C2/C(=O)C(=O)N(Cc3ccco3)C2c2ccncc2)c1 (centres undefined)	28µM*	1	33%	?	?	-18%
COc1ccccc1NC(=O)CN1C(=O)CCSc2ccccc21	9%[59 µM]	.	25%	-2%	4%	.
O=C(Cn1cnc([N+](=O)[O-])n1)N/N=C/c1ccccc1O	95%[59 µM]	3	50%	?	14µM*	-1%
O=C(OCC(=O)C12CC3CC(CC(C3)C1)C2)c1cnccn1	.	4	19%	-10%	1%	-1%
COc1ccc(Nc2c(C)cccc2C)cc1	8%[59 µM]	7	25%	8%	-5%	1%
COc1cccc(CN2CCN(C(c3ccccc3)c3ccccc3)CC2)c1O	.	2	?	50µM*	35µM*	6%
COc1cc(C(=O)n2nc(-c3ccco3)nc2NCc2ccc(Cl)cc2)cc(OC)c1OC	-31%[59 µM]	.	54%	-11%	-26%	.
O=C1CC(c2ccccc2)n2nc(NC(=O)c3ccccn3)nc2N1 (centres undefined)	13%	2	45%	7.9µM*	-107%	-3%
COC(=O)c1ccc(Cn2cc(Cl)cn2)o1	.	-3	18%	-8%	1%	-9%
CCOc1ccc2cc(C#N)c(SCC(=O)OCc3ccccc3)nc2c1	.	.	43%	23%	.	.
Cc1ccc(NC(=O)N2CCC(N3CCN(Cc4ccccc4)C(=O)C3=O)CC2)cc1Cl	-2%[59 µM]	.	24%	-19%	2%	.
COc1ccccc1Cn1c(CNS(=O)(=O)c2ccccc2Cl)nc2cccnc21	40%[59 µM]	.	27%[57 µM]	-9%	-13%	.

Screens: PubChem BioAssay, National Center for Advancing Translational Sciences (NCATS)
